Most compounds without a hit are left out; they make up all but 12% or so of the library.
ROMK primary: modulates human ROMK potassium channel activity; AID 1918; P48048; B-score at 10 µM; actives 2% (n = 130,000); Tet-inducible ROMK, thallium flux fluorescence; actives lie on both sides;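 active = signal ratio slope over the read window, or its plate-corrected B-score, at least 3 SD from the plate mean, either direction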;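 also: B-score of the F/F0 ratio slope over 7 to 12 s after thallium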
Target sequence (P48048 whole entry, looked up): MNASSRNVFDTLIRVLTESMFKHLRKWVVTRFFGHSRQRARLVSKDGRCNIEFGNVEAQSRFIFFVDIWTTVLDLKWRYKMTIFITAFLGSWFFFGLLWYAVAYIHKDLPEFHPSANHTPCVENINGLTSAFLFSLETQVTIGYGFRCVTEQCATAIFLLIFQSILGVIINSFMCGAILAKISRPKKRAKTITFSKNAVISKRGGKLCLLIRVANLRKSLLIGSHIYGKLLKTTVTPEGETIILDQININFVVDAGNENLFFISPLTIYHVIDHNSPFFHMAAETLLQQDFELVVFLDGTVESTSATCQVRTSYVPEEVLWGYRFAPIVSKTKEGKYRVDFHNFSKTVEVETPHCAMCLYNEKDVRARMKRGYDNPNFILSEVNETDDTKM
Cl transport mod: KCC2 (human) Cl- transport modulation; Q9H2X9; KCC2 cells, thallium flux FluoZin-2 fluorescence; B-score of Tl+ flux slope (higher = more flux/activation; lower = inhibition) at 10 µM; actives 2.2% (n = 190,000);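 active = thallium flux slope and its plate-corrected score both differing from the plate sample mean at a set confidence after two filtering rounds, in either direction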;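 also: slope of fluorescence scaled to starting intensity during 10 to 20 s after thallium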
Calpain2 inh: inhibitors of pig calpain II | purified calpain II, fluorogenic peptide substrate, 30 min | inhibition, % at 16 µM | actives 0.37% (n = 220,000);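 active = inhibition above about 50%, limit read from the data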
L major viab: Leishmania major promastigote growth inhibition; actives 9% (n = 200,000); inhibition, % at 10 µM; Leishmania major promastigotes, resazurin fluorescence viability; AID 1063; in the data active = inhibition above about 50%;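 also: promastigotes grown with compound for 44 hours at 28 °C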
WT yeast gro inh: growth inhibition of WT yeast, mitochondrial fusion screen; inhibition, % at 10 µM; actives 2.1% (n = 190,000); mitochondrial fusion phenotypic screen, WT strain; in the data active = inhibition above about 58%; tested in S. cerevisiae
* hit, by the source's call; i = inactive; x = no result shown.

SMILES | ROMK primary | Cl transport mod | Calpain2 inh | L major viab | WT yeast gro inh
Cc1nn(C)cc1/C=C1/CC2C3CC=C4CC(O)CCC4(C)C3CCC2(C)C1=O (stereo not drawn) | x | -0.83 | x | 5 | x
CCOC(=O)C1CCCN(c2ccc([N+](=O)[O-])c3nonc23)C1 (stereo not drawn) | x | i | 60* | 28 | 9
CN(C)CCNC(=O)c1cccn(Cc2cc(C(F)(F)F)cc(C(F)(F)F)c2)c1=O | -2.8 | x | -62 | -1 | 7
O=c1c2ccccc2nc(-c2ccc(-c3ccccc3)cc2)n1-c1ccncc1 | x | x | 4 | 73* | 2
CC(=O)Nc1ccc(OC(=O)N2CCCCC2)cc1 | 0.97 | 0.32 | -4 | -6 | 2
Cc1cc(Cl)ccc1OC(C)C(=O)O (stereo not drawn) | -0.016 | -0.31 | 1 | -3 | -4
CCOC(=O)c1ccc(N=C(c2ccccc2)c2c(O)n(C)c(=O)n(C)c2=O)cc1 | x | 0.029 | -1 | x | x
CN1C(=O)C(=Cc2c(OCc3cnc(Cl)s3)ccc3ccccc23)C(=O)N(C)C1=O | -1.1 | -0.1 | -14 | 89* | 8
CCN(CC)CCCC(C)N=C(c1ccccc1)c1c(O)n(C)c(=O)n(C)c1=O (stereo not drawn) | -0.0026 | 0.89 | 5 | 95* | -9
CCOC(=O)C(O)(c1ccc(N(CC)C(=O)OC)cc1)C(F)(F)F (stereo not drawn) | -0.13 | 1.3 | 12 | 98* | -7
CC(C)OC(=O)c1c(N)n(CC2CCCO2)c2nc3ccccc3nc12 (stereo not drawn) | x | 0.28 | i | 52* | 1
CCOc1ccc(-c2cc(C)[n+](CCO)c(-c3ccc(OCC)cc3)c2)cc1 | -0.66 | 0.32 | i | 99* | -6
O=c1[nH]c(=S)n(C2CC2)c(O)c1C=Nc1cccc(C(F)(F)F)c1 | x | -0.12 | 0 | -7 | -11
CC/C(=N\Nc1ccccc1)c1c(O)n(C)c(=O)n(C)c1=O | x | -0.36 | 7 | 61* | 23
CN1CCN(c2ccc([N+](=O)[O-])c(NCC3CCCO3)c2)CC1 (stereo not drawn) | x | 0.0005 | 7 | -1 | 0
CNC(=O)N(C)c1ccc(C(O)(C(=O)OC)C(F)(F)F)cc1 (stereo not drawn) | x | -0.028 | -91 | x | x
CCOC(=O)C(NC(=O)CC)(Nc1ccc(C(O)(C(=O)OCC)C(F)(F)F)cc1C)C(F)(F)F (stereo not drawn) | 1.4 | -0.34 | -4 | -1 | 36
O=C(c1ccc(C(F)(F)F)cc1)C1CCCN(Cc2ccc(CO)o2)C1 (stereo not drawn) | 1.1 | x | -12 | 88* | 3
COc1ccc(CN2CCN(C(=O)Cc3ccccc3)CC2)c(OC)c1 | -0.72 | 0.01 | 1 | 6 | -4
CSc1ccc(C(=O)C2CCCN(C)C2)cc1 (stereo not drawn) | 0.6 | 0.28 | 9 | 72* | 5
CCOC(=O)C(NC(=O)CCl)(Nc1ccc(C(O)(C(=O)OCC)C(F)(F)F)cc1)C(F)(F)F (stereo not drawn) | 1.1 | 0.7 | 10 | 6 | 7
CC1(C)CC(CCNCc2ccc3c(c2)OCO3)(Cc2ccccc2)CCO1 (stereo not drawn) | -2.2 | 0.98 | 1 | 89* | 16
CC12CCC3C(CCC4C/C(=N/O)CCC43C)C1CCC2O (stereo not drawn) | x | -0.044 | 8 | 1 | 6
COC(=O)c1c(C)n(Cc2ccccc2)c2ccc(O)cc12 | -0.2 | 1.1 | 10 | 5 | 19
CCCC[N+]1(C)[C@@H]2CC(OC(=O)[C@H](CO)c3ccccc3)C[C@H]1[C@@H]1O[C@@H]12 (stereo partly drawn) | x | 0.38 | 12 | x | -2
SMILES | ROMK primary | Cl transport mod | Calpain2 inh | L major viab | WT yeast gro inh
O=c1[nH]c(=S)n(CCC2=CCCCC2)c(O)c1/C=N/Nc1ccccc1 | x | 0.21 | -15 | x | x
Clc1ccc(COC(Cn2ccnc2)c2ccc(Cl)cc2Cl)c(Cl)c1 (stereo not drawn) | x | 0.34 | 58* | 99* | 94
COC(=O)c1c(C)[nH]c(C(=O)C(Cc2ccccc2)N(C)C)c1C (stereo not drawn) | -0.51 | -0.38 | 3 | 100* | 3
COc1ccc(N2C(=O)/C(=C/c3cccs3)C(=O)NC2=S)cc1 | x | -0.65 | -4 | x | x
O=c1c2ccccc2[nH]c(=S)n1-c1ccc2c(c1)OCO2 | -0.42 | 2.7 | -4 | 1 | 63*
CC12CCC3C(CC=C4CC(O)CCC43C)C1C/C(=C\c1ccccc1F)C2=O (stereo not drawn) | x | 1 | -9 | 1 | 65*
COc1ccc(C(=O)c2nc3ccccc3n2C(C)C)cc1 | -0.28 | i | 18 | 51* | 1
O[C@@H]1CCCC[C@H]1N1CCC(c2ccccc2)CC1 | x | 1.4 | 6 | 65* | -16
CCN1CCN(Cc2cc(Br)cc(OC)c2O)CC1 | 0.12 | x | 20 | 8 | 6
O=C(c1cccn2c(=O)c3ccc(Cl)cc3nc12)N1CCC2(CC1)OCCO2 | x | 1.2 | i | -3 | -28
CC12CCCCC1=NC(c1ccc(Br)cc1)N2O (stereo not drawn) | x | -1.1 | 20 | -5 | 10
CN(C)CC#CCn1c2ccccc2c2ccccc21 | 0.085 | 0.63 | -11 | x | x
Cn1c(CN2CCN(C(=O)COc3ccccc3)CC2)nc2cc([N+](=O)[O-])ccc21 | 0.034 | -1.7 | -2 | 3 | -5
Cc1ccc(/C=C2\C(=O)NC(=S)N(c3ccccc3F)C2=O)s1 | x | 1.5 | -6 | 101* | 17
CCOc1ccc(N2C(=O)NC(=O)/C(=C\c3cc(OC)c(OC)cc3[N+](=O)[O-])C2=O)cc1 | x | 0.5 | 18 | 56* | 8
COc1cc2c(cc1O)C[C@H]1NCCc3cc4c(c-2c31)OCO4 | -0.074 | -0.33 | -189 | 99* | 4
CCOc1ccc2c(c1)c(C(C)=O)c(C)n2Cc1ccco1 | -1.5 | -0.46 | -19 | 10 | -12
CCOC(=O)N(C)c1ccc(C(O)(C(=O)OCC)C(F)(F)F)cc1 (stereo not drawn) | x | -0.69 | -6 | 99* | -3
CN(C(=O)Oc1ccc(C(C)(C)C)cc1)c1ccccc1 | -0.2 | -0.49 | 32 | -3 | 16
O=c1[nH]c(=O)n(C2CCCCCC2)c(O)c1C=NC1CCN(Cc2ccccc2)CC1 | x | 0.17 | -9 | 89* | 4
Cc1ccccc1OCCCn1cc(C(=O)C(=O)N2CCOCC2)c2ccccc21 | -0.2 | -1.4 | -13 | 41 | -16
Cc1ccc(-n2c(O)c(/C=C/C=Nc3ccccc3)c(=O)[nH]c2=O)cc1 | x | -0.0075 | 14 | -5 | -3
Cc1ccc(N/N=C/c2c(O)n(-c3ccccc3)c(=O)[nH]c2=O)cc1 | 0.63 | -0.36 | -5 | 92* | 52
O=C1C=Cc2ccccc2C1=O | x | -0.47 | 60* | -10 | 2
Cc1ccc(N2CCN(CCc3ccccc3)CC2)cc1 | x | -3.1 | 15 | 84* | 2
SMILES | ROMK primary | Cl transport mod | Calpain2 inh | L major viab | WT yeast gro inh
O=C1NC(=S)NC(=O)C1=Cc1cccn1-c1ccc(O)cc1 | x | -1.2 | -53 | 100* | -12
CCOC(=O)c1c(NC(=O)C(c2ccccc2)c2ccccc2)sc2c1C1CCN2CC1 | x | 1.4 | 2 | 100* | 0
NC(N)=N/N=C/c1cn(-c2ccccc2)nc1-c1cccs1 | -2.4 | -1.3 | -105 | 101* | 16
CC(=O)N(C1=NCCCS1)c1ccc(Cl)cc1 | x | 0.29 | -18 | 96* | -11
CCOC(=O)C(O)(c1ccc(NC(=S)NC(=O)c2ccc(Cl)cc2Cl)cc1)C(F)(F)F (stereo not drawn) | 1.3 | 0.53 | 31 | 67* | 33
C#CC[N+]1(C)C2CCC1CC(O)C2 (stereo not drawn) | x | -0.54 | -19 | -5 | -8

Source: PubChem
